Measurements taken from the supplement of paper PMC3545927.
Some of the results follow. How many sequences the whole screen found active is unknown.

Target: furin, P09958
Assay: furin cleavage Z-score vs untreated control; higher = more cleavage, active = 3.5 or more, inactive = 1 or less, 8 variable residues between constant flanks
Procedure, shortened: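 Sequencing of released DNA, tagged with adapters by PCR, gave read counts used as abundance. That DNA was freed when purified furin cut N-terminally bead-bound 8-mer peptides fused to a cDNA oligonucleotide, in 0.01 ml reactions at 1:10 enzyme:substrate in 50 mM HEPES pH 7.5 with CaCl2 and NaCl, lasting 7.5, 15 or 30 min. The cleavage Z-score was the lowess-adjusted log count versus furin-free reactions, scaled by median absolute deviation.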

furin, P09958, sequence (P09958 whole entry): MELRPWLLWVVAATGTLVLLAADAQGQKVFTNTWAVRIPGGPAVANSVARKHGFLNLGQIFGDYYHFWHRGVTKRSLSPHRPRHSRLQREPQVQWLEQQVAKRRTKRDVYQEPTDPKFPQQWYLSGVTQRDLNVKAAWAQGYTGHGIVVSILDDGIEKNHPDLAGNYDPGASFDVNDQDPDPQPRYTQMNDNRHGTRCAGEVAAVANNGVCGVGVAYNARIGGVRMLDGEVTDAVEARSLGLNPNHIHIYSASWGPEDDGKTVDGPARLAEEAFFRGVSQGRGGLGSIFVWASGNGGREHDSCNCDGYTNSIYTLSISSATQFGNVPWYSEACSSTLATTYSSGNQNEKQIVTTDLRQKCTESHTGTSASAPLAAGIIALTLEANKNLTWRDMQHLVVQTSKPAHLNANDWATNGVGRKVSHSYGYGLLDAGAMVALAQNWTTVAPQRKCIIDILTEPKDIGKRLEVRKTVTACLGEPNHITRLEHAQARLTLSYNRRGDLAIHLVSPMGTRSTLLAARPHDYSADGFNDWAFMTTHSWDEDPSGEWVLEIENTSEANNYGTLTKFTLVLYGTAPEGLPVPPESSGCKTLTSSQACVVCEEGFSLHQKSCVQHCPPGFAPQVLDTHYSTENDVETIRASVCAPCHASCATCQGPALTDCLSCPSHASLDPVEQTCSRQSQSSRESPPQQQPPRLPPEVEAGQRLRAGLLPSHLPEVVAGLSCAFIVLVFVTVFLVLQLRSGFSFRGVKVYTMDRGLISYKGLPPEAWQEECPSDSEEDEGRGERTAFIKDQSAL

Row | Sequence | furin cleavage Z-score (7.5 min) | furin cleavage Z-score (15 min) | furin cleavage Z-score (30 min)
1 | CARIKKWLEHAGNASASA [FS-1721] | -1.04 (inactive) | 0.181 (inactive) | 1.15
2 | CAMEEESQHLAGNASASA [HC13] | 1.19 | 0.958 (inactive) | 0.124 (inactive)
3 | CATTPCSGSFAGNASASA [HC1927] | -0.645 (inactive) | -1.19 (inactive) | 0.309 (inactive)
4 | CAVSCQRGYKAGNASASA [HC1165] | -0.75 (inactive) | 0.637 (inactive) | 1.1
5 | CAEVVTSTWTAGNASASA [HC2258] | 2.11 | -0.469 (inactive) | 0.353 (inactive)
6 | CADHEVVTSTAGNASASA [HC2295] | 0.352 (inactive) | -1.49 (inactive) | 1.29
7 | CARFRRSRRTAGNASASA [FS-2666] | 7.49 (active) | 8.92 (active) | 6.66 (active)
8 | CARFRRIRGEAGNASASA [FS-2491] | -0.28 (inactive) | -0.376 (inactive) | -0.341 (inactive)
9 | CAEAYRSRRTAGNASASA [FS-1116] | 1.35 | 1.26 | 3.71 (active)
10 | CAMEECSQHTAGNASASA [HC1778] | -0.696 (inactive) | 1.17 | 0.869 (inactive)
11 | CADHWRSRRTAGNASASA [FS-646] | 2.11 | 1.9 | 3.67 (active)
12 | CASREVPCHRAGNASASA [HC2437] | 0.554 (inactive) | 0.537 (inactive) | 0.935 (inactive)
13 | CATTPTSGSWAGNASASA [HC56] | -1.1 (inactive) | -0.337 (inactive) | -0.847 (inactive)
14 | CAETEVPCHRAGNASASA [HC2458] | 0.00837 (inactive) | 0.231 (inactive) | 0.879 (inactive)
15 | CARSKRSLSCAGNASASA [FS-2183] | 1.81 | 2.42 | 5.07 (active)
16 | CARSPRGVLRAGNASASA [FS-3089] | -0.934 (inactive) | -0.739 (inactive) | -0.752 (inactive)
17 | CARKNRSKNQAGNASASA [FS-3223] | 0.698 (inactive) | -0.524 (inactive) | 0.1 (inactive)
18 | CARSKRSPGGAGNASASA [FS-1931] | 9.79 (active) | 8.88 (active) | 8.01 (active)
19 | CAWSKRSLSQAGNASASA [FS-3178] | 0.451 (inactive) | 1.67 | 2.52
20 | CARSKRSKNQAGNASASA [FS-1973] | 5.82 (active) | 7.57 (active) | 6.19 (active)
21 | CARSSKDTSTAGNASASA [FS-2820] | -0.514 (inactive) | -1.51 (inactive) | -0.361 (inactive)

Row | Sequence | furin cleavage Z-score (7.5 min) | furin cleavage Z-score (15 min) | furin cleavage Z-score (30 min)
22 | CARSPRSASTAGNASASA [FS-1932] | 4.66 (active) | 5.46 (active) | 7.33 (active)
23 | CAMAECSQHLAGNASASA [HC1683] | 0.693 (inactive) | -0.153 (inactive) | 0.354 (inactive)
24 | CAEANAEDVVAGNASASA [HC1366] | 0.916 (inactive) | -1.42 (inactive) | -0.854 (inactive)
25 | CAKHMWNFISAGNASASA [HC1042] | -0.105 (inactive) | -0.376 (inactive) | -0.363 (inactive)
26 | CAITGHRMAWAGNASASA [HC317] | -0.992 (inactive) | -0.446 (inactive) | -1.11 (inactive)
27 | CAPVYCFTPSAGNASASA [HC413] | 0.856 (inactive) | 1.3 | 0.586 (inactive)
28 | CARSKRCSCSAGNASASA [FS-2809] | 0.463 (inactive) | -0.402 (inactive) | 1.36
29 | CARSARSPPGAGNASASA [FS-3074] | -0.433 (inactive) | -0.609 (inactive) | -0.311 (inactive)
30 | CARSKRSSSHAGNASASA [FS-2184] | 7.92 (active) | 8.7 (active) | 6.8 (active)
31 | CARSSRSPPGAGNASASA [FS-3098] | -0.0484 (inactive) | 0.711 (inactive) | 1.37
32 | CARSPRSPPGAGNASASA [FS-3091] | 2.88 | 4.13 (active) | 4.13 (active)
33 | CARSKRDPIIAGNASASA [FS-3206] | -1.19 (inactive) | 0.347 (inactive) | 1.06
34 | CARSKRNIIGAGNASASA [FS-1869] | 6.5 (active) | 8.47 (active) | 8.95 (active)
35 | CARYQRSHDDAGNASASA [FS-2320] | 0.707 (inactive) | -0.328 (inactive) | 0.764 (inactive)
36 | CARRWREVEEAGNASASA [FS-2803] | -0.554 (inactive) | -1.56 (inactive) | 0.0666 (inactive)
37 | CARYPRNVEEAGNASASA [FS-2850] | 4.99 (active) | 7.34 (active) | 7.13 (active)
38 | CARYPRDVRDAGNASASA [FS-2538] | 8.26 (active) | 9.51 (active) | 6.93 (active)
39 | CARSLREFEEAGNASASA [FS-3087] | -2.22 (inactive) | 0.955 (inactive) | 0.853 (inactive)
40 | CAVPPRYPRDAGNASASA [FS-311] | 5.8 (active) | 6.12 (active) | 6.06 (active)
41 | CAATPCSAHLAGNASASA [HC2463] | 0.828 (inactive) | 1.41 | 1.31
42 | CARHADVIPVAGNASASA [HC728] | -2.29 (inactive) | -0.0929 (inactive) | -1.98 (inactive)
